Among all 5,500 compounds or so, about 2,000 (36%) were called active. Not shown: some 18% with an inconclusive outcome. No stated cut-off is given here; in the data, active means normalized growth mostly below about 0.91 (no sharp cut-off); inconclusive means no clear call, values can overlap the other calls; inactive means mostly above about 0.92. The list shows a part of the results.
Assay: chemical genetic growth profiling, strain panel (AID 1159580);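 further: tested at 20 µM; growth read once vehicle control cultures reached saturation at 30 °C; 1 = growth at the plate median or of vehicle wells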
Conditions: S. cerevisiae deletion strains, growth OD

Measured: normalized growth

O=C(O)/C(=C/c1c(C(=O)O)[nH]c2cc(Cl)cc(Cl)c12)c1ccccc1
inactive: locus YAL013W, strain DEP1, stronger effect = lower value 0.99 | locus YAL040C, strain CLN3, stronger effect = lower value 1.07 | locus YCL061C, strain MRC1 (second series), stronger effect = lower value 0.977 | locus YDR150W, strain NUM1, stronger effect = lower value 0.979 | locus YDR363W, strain ESC2, stronger effect = lower value 1.03 | locus YER002W, strain NOP16, stronger effect = lower value 0.993 | locus YGR229C, strain SMI1, stronger effect = lower value 0.999 | locus YJR075W, strain HOC1, stronger effect = lower value 0.988 | locus YMR263W, strain SAP30, stronger effect = lower value 0.979 | locus YMR307W, strain GAS1, stronger effect = lower value 1.01 | locus YNL175C, strain NOP13, stronger effect = lower value 0.996 | locus YNL197C, strain WHI3, stronger effect = lower value 0.98 | locus YNL224C, strain SQS1, stronger effect = lower value 0.977 | locus YNL322C, strain KRE1, stronger effect = lower value 0.975 | locus YOR083W, strain WHI5 (second series), stronger effect = lower value 0.99 | locus YPL055C, strain LGE1, stronger effect = lower value 0.985
